Test results taken from ChEMBL document CHEMBL3988442, “University of Dundee, Small-Polar-MMV Screening Library” (2021).
The campaign covered roughly 48,000 compounds. About 13,000 (27%) showed an effect of 50% or more. Some of the results follow.

Test system: Wolbachia pipientis
Experiment: Anti-Wolbachia Cell-Based Screen
Format: functional
Design: scale not given: in the data most compounds retested in dose-response had high values
Conditions: 5 µM

| SMILES | Percent Effect [%] |
| --- | --- |
| COc1cc(N2CC[C@@H](OC)[C@@H]2Cc2ccccc2)ncn1 | 2.999 |
| CCc1c(C)sc2ncnc(N3C[C@H](O)[C@@H](N4CCCC4)C3)c12 | 10.47 |
| COc1ccc(C(=O)NCCN2CCC(c3cccs3)CC2)cc1OC | 108.4 |
| CC(CS(C)(=O)=O)N(C(=O)CCc1ccsc1)C1CC1 (stereo unspecified) | -7.747 |
| Cn1nc(Cn2cccn2)c2c1CN(Cc1ccsc1)C2.O=C(O)C(F)(F)F | -9.596 |
| CN(Cc1cc(-c2ccccc2)no1)C1CCCN(c2cccnn2)C1 (stereo unspecified) | -1.752 |
| CC(C)c1nc(CN(C)S(=O)(=O)c2cccs2)cs1 | 0.03171 |
| CCC(C#N)NC(=O)CCNC(=O)C(C)(C)C (stereo unspecified) | -9.888 |
| CCO[C@H]1CN(C(=O)c2ccc3c(c2)OCO3)[C@@H]2COC[C@H]12 | 0.5362 |
| Cc1ccc(CN2CCOC3(COCCN(S(C)(=O)=O)C3)C2)s1.O=C(O)C(F)(F)F (stereo unspecified) | -6.803 |
| CSCc1nc(CCNC(=O)C2CCCN(C(C)=O)C2)cs1 (stereo unspecified) | 1.152 |
| Cc1nn(C)c(C)c1NC(=O)CNC(c1ccccc1)C1CCCC1 (stereo unspecified) | -3.756 |
| Cc1ccc(-c2cnnc(NCC3(N4CCOCC4)CCCC3)n2)o1 | 10.34 |
| Cn1nc(C#N)c2c1CN(C(=O)c1ccnnc1)CCC2 | -0.2276 |
| CN(Cc1ccccc1)C(=O)CN1CCCCC1Cn1cncn1 (stereo unspecified) | -0.2947 |
| COCCN1CCN(C(=O)NC2CC2)Cc2ccc(C)nc21.O=C(O)C(F)(F)F | -6.778 |
| O=C(c1nc(COc2ccc3c(c2)OCO3)no1)N1CCCC1 | 8.865 |
| CC(=O)N1CCOC(c2ccnc(N(C)C)n2)C1 (stereo unspecified) | 93.18 |
| CC(C)NC(=O)NCc1ccnc(N(C)C)n1 | -10.55 |
| Cc1n[nH]c(C)c1CCNC(=O)Nc1ccc(S(C)(=O)=O)cc1 | 3.499 |
| CC(C(=O)N(C)Cc1noc(C2CCC2)n1)N1CCc2ccccc2C1 (stereo unspecified) | 96.98 |
| Cc1nn(C)c(C)c1C1CCCN1Cc1nc(-c2ccccn2)no1 (stereo unspecified) | 93.92 |
| O=C(O)c1cc(S(=O)(=O)Nc2cnn(C3CCOCC3)c2)ccc1F | 126.6 |
| CN(C)CCN1CCC2(CCCN(C(=O)C3CCC3)C2)CC1.O=C(O)C(F)(F)F.O=C(O)C(F)(F)F | -7.862 |
| CN(C)Cc1nnc(C2CCN(C(=O)CCc3cccs3)CC2)n1C | -18.7 |
| CCCS(=O)(=O)N1CCC2(CCC(=O)N(Cc3ccccc3)C2)CC1 | -5.429 |

| SMILES | Percent Effect [%] |
| --- | --- |
| CCCc1nc(C(=O)NCCCn2nnc3ccccc32)cs1 | 3.085 |
| Cc1ccc(NC2COC3(CCN(Cc4ccn(C)n4)CC3)C2)nn1.O=C(O)C(F)(F)F (stereo unspecified) | -6.198 |
| Cc1ccn(CCC(=O)N2CCOC(c3nc(-c4cccs4)no3)C2)n1 (stereo unspecified) | -6.468 |
| Cn1ccnc1CN1CCN2C[C@H](OCc3ccccc3)C[C@H]2C1.O=C(O)C(F)(F)F.O=C(O)C(F)(F)F | -3.164 |
| CCc1ccc(CN2CCN(c3ccc(C#N)cc3)C(=O)C2)nc1 | -14.58 |
| Cc1nn(C)c(C)c1C1CCCN1Cc1nc(-c2ccco2)no1 (stereo unspecified) | 17.11 |
| N#Cc1ccc(SCCC(=O)NC(N)=O)cc1 | 0.3622 |
| Cc1nn(CC(C)C)c(N(C)C)c1CNCc1cccnc1N(C)C | -5.662 |
| CCN(CC)CC1CN(Cc2ccco2)Cc2nccn2C1 (stereo unspecified) | 84.77 |
| Cc1cnn(CCNCc2c(C)nn(Cc3ccccc3)c2C)c1 | -5.977 |
| CCc1c(C)nn(CCNC(=O)c2cnn[nH]2)c1C | -18.26 |
| Cn1cc(CN2CCCC(CCc3ccc(F)c(F)c3)C2)cn1 (stereo unspecified) | -4.852 |
| CCOC(=O)C1CSCCN1C(=O)c1ccc(-n2nc(C)cc2C)cc1 (stereo unspecified) | 16.86 |
| CCc1nnc2n1CCN(CCC(=O)Nc1sccc1C#N)C2 | 88.78 |
| CS(=O)(=O)c1ccccc1NC(=O)N[C@@H]1c2ccccc2C[C@@H]1O | 6.839 |
| CCc1noc(C)c1C(=O)NCc1c(C)nn(CCOC)c1C | -2.688 |
| CCn1c(C2CCCN(Cc3ccnc4ccccc34)C2)nn(C)c1=O (stereo unspecified) | 0.7157 |
| Cc1cnn(CC2CN(Cc3nc4ccccc4nc3C)CCO2)c1 (stereo unspecified) | -8.261 |
| Cc1cnc(CN(C)C2CCN(Cc3nc4c(F)cccc4[nH]3)C2)o1 (stereo unspecified) | 88.38 |
| Cc1cc(C(=O)NCC(F)(F)F)c2c(C3CCNCC3)noc2n1 | 137.6 |
| Cc1nnc(CN2CCCC(c3cc(C(N)=O)[nH]n3)C2)o1 (stereo unspecified) | -6.189 |
| NS(=O)(=O)CCNC(=O)c1ccc(OCc2ccccc2)nc1 | 5.557 |
| NCCCC(=O)N1CCC2(CC1)CN(C(=O)c1ccc(Cl)cc1)CCO2 | 114.9 |
| O=C(NCc1cc2n(n1)CCCN(Cc1ccc(Cl)s1)C2)C1CCC1 | -18.59 |
| CC(=O)N1CCC2(CC1)CN(C)CC[C@H]2C(F)(F)F.Cl | -1.973 |
| Cc1ccc(C(=O)NS(C)(=O)=O)cc1-n1cccc1 | 119 |

| SMILES | Percent Effect [%] |
| --- | --- |
| COc1ccccc1C(C(=O)O)N1CCCN(C2CCCC2)CC1 (stereo unspecified) | -24.96 |
| COc1cccc2c1CCN(C(=O)NCCc1nccn1C)C2 | 2.215 |
| CCCC(=O)N(CCCN1CCOCC1)c1nc2c(C)ccc(Cl)c2s1.Cl | 32.82 |
| O=C(O)c1ccccc1-n1cc(CN2CCOC(c3cc[nH]n3)C2)cn1 (stereo unspecified) | 92.78 |
| Cc1nc(CN2CCC3(CCCO3)CC2)c2ccccn12 | 20.84 |
| CCc1nc(C)c([C@H]2CN(C)C[C@@H]2C(=O)Nc2ccc(OC)cc2)[nH]1 | 7.798 |
| CNc1cc(C)nc(-c2cc(NCCO)nc3[nH]ccc23)n1 | 88.51 |
| Cc1ccsc1CN(C)c1cc(N2CCOCC2)ncn1 | -30.66 |
| Cc1cc(NC(=O)CN2CCCC2c2noc(C3CC3)n2)on1 (stereo unspecified) | 2.122 |
| Cc1cc(NCC(=O)N(C)Cc2cccs2)c(C(N)=O)cc1F | 8.297 |
| O=C(NCCNC(=O)c1scnc1Cl)c1ccccc1 | -1.754 |
| Cl.Cn1ncc2c1CCCC2NCc1cc(Br)cs1 (stereo unspecified) | 7.416 |
| Cc1noc([C@@H]2C[C@H]3OCC[C@H]3N(Cc3cc(C)c(C)o3)C2)n1.O=C(O)C(F)(F)F | -0.5348 |
| CCN(CCc1nc2cc(C)ccc2[nH]1)C(=O)[C@@H](N)Cc1c[nH]cn1 | -4.555 |
| Cn1cc(C(=O)N2CCC(c3nccn3Cc3ccncc3)CC2)cn1 | -25.63 |
| O=C(Nc1cnc(C2CC2)nc1)N1CCC(CN2CCCC2)C1 (stereo unspecified) | 2.987 |
| CC(C)NC(=O)N1CCN(CC2CC2)c2ncccc2C1.O=C(O)C(F)(F)F | -7.83 |
| O=S(=O)(Cc1ccccc1F)NC(CO)c1ccco1 (stereo unspecified) | 6.014 |
| CC(C)NC(=O)CC(C)NCc1cc(Cl)ccc1F (stereo unspecified) | 1.096 |
| COc1ccc(C(=O)N2C[C@@H](C(=O)O)[C@H](c3ccccc3)C2)c(C)c1 | -5.118 |
| Cc1nc(CN2CCN(C(=O)CCc3ccco3)CC2)cs1 | 84.98 |
| Cc1nc(C)n(CC2CCCN(Cc3ccc4c(c3)OCCO4)C2)n1 (stereo unspecified) | 92.75 |
| O=C(Cc1ccsc1)N1CCC(O)(CN2CCc3ccccc3C2)C1 (stereo unspecified) | 104.8 |
| CCN(CC)CCn1cnc(-c2ccccc2)c1-c1cnn(CC)c1 | 8.592 |
| CC(C)NC(=O)C1(CC2CC(c3ccc(F)cc3)=NO2)CCNCC1.O=C(O)CC(O)(CC(=O)O)C(=O)O (stereo unspecified) | 90.44 |
| c1ccc(-c2nc(CCNCc3ccncc3)co2)cc1 | 91.06 |

| SMILES | Percent Effect [%] |
| --- | --- |
| CCc1cnc(CN2CCC(N(C)Cc3noc(C)n3)C2)o1 (stereo unspecified) | 97.22 |
| N#Cc1cn(CCCN2CCc3ccccc3C2)c(=O)[nH]c1=O | -8.057 |
| CCc1ncncc1C(=O)NCCNS(=O)(=O)c1ccc(C)cc1 | 8.343 |
| CCc1nc(CN2CCN(C(=O)c3csc(C(C)C)n3)CC2)no1 | -9.148 |
| CC(=O)N1CCC(c2nc3ccc(C)cn3n2)CC1 | 109.2 |
| Cc1cnccc1NCCNC(=O)[C@H]1CNC[C@H](C(=O)N2CCCC2)C1 | 142 |
| COCc1csc(NC(=O)N2CCC(Cc3cnn(C)c3)C2)n1 (stereo unspecified) | 102.3 |
| CCCN1CCCN(c2ccc(-n3ccc(C)n3)nn2)CC1 | -2.54 |
| O=C(NC1CC1)[C@@H]1CCO[C@@H]2CCN(C3CCOCC3)C[C@H]21.O=C(O)C(F)(F)F | -6.605 |
| CCCS(=O)(=O)NCC(C)c1ccc(F)c(F)c1 (stereo unspecified) | -6.211 |
| Cn1cc(CNC2CCS(=O)(=O)C2)c(-c2cc3ccccc3o2)n1 (stereo unspecified) | -8.31 |
| O=C(NC[C@H]1OC[C@@H](NC2CCC2)[C@@H]1O)Nc1ccccc1 | 27.93 |
| CC(C)CNC(=O)NC(=O)CNc1ccccc1SCC(C)C#N (stereo unspecified) | 9.026 |
| CC(=O)N1C[C@H](NC(=O)c2ccnc(N)c2)[C@@H](C(C)C)C1 | -4.113 |
| CO[C@H]1CN(S(=O)(=O)c2ccc(C)cc2)C[C@@]12CCCO2 | 89.74 |
| O=C(O)c1ccnc(-c2ccnc(NCCc3nc4c(s3)CCC4)n2)c1 | -20.67 |
| Cc1ccc(-c2nc(CCNC(=O)NC3CCN(C)CC3)co2)cc1 | -5.87 |
| CNc1cncc(C2CCCN2C(=O)c2ccc3oc(C)cc3c2)n1 (stereo unspecified) | 6.468 |
| Cc1cnn(CC2CCCN2C(=O)c2cccc(CC#N)c2)c1 (stereo unspecified) | -7.7 |
| CCOC(=O)CNC(=O)Cn1c(-c2ccoc2)nc(C)c1C | 117 |
| CC(=O)N(Cc1noc(C)n1)C1CCN(Cc2ncc(C(C)C)o2)C1 (stereo unspecified) | 142.1 |
| CC(Nc1ccn(CCS(C)(=O)=O)n1)c1ccc(C#N)cc1 (stereo unspecified) | -8.389 |
| CCCN(CC(=O)OC)S(=O)(=O)c1cnc2c(c1)c(C)nn2C | 9.963 |
